These entries were drawn from the full list.
aSyn 5UTR act – Activators working through SNCA 5'UTR binding (MLPCN). alpha-synuclein 5'UTR reporter, activators screen. activity score, % (tested at 7.5 µM), hits read low. 300,000 tested, 7.1% active. AID 1814; in the data active = activity score below about -60%
Starred values were filed as active, the others as inactive.

SMILES	aSyn 5UTR act
S=C(NN=C1C2CC3CC(C2)CC1C3)Nc1ccccc1	-70*
C(=N\n1cnnc1)/c1ccc(OCc2cccc3ccccc23)cc1	-110*
Cn1cnc2cc(NC(=O)c3ccc(Cl)cc3)ccc21	-139*
Cc1ccc2oc(C(=O)NCCCN3CCOCC3)c(C)c2c1	-95*
COc1ccc(N=c2scc(-c3ccc(OC)cc3)n2CCO)cc1	-66*
CC(C)(C)c1nnc(NC(=O)c2ccc(Cl)nc2)s1	-126*
CC(=O)c1ccc(NS(=O)(=O)c2cccc(C)c2)cc1	-127*
CCOC(=O)c1cnc(SCC(C)C)nc1N	-104*
O=C(NCC(c1cccs1)N1CCOCC1)c1ccc(Cl)cc1 (centres undefined)	-100*
CN(C)S(=O)(=O)c1ccc(N2C(=O)CC2(/C=C/c2ccccc2)C(=O)NC2CCCC2)cc1 (centres undefined)	35
CN(C)c1ccc(NC(=O)Nc2csc3ccccc23)cc1	-141*
CC(=O)Nc1cc(-c2ccc(Cl)cc2)[nH]n1	-141*
CNc1nc(C)nc(-c2ccccc2O)n1	-75*
COc1ccc(C(CC(=O)c2ccc(O)cc2)S(=O)(=O)c2ccc(C)cc2)cc1 (centres undefined)	-250*
CNC(=O)COC(=O)c1ccc(-c2nc3ccccc3s2)s1	-161*
OCc1ccc(N=Nc2ccccc2)cc1	-84*
CN=c1scc(-c2ccccc2Br)n1/N=C/c1ccc[nH]1	64
COCc1cc(C)nc2sc(C(=O)Nc3cccc(OC)c3)c(N)c12	-192*
COCn1c(-c2cccc(Br)c2)nc2ccccc21	-63*
Nc1c(C(=O)C2CC2)sc2nc3c(cc12)CCC3	-161*
Cc1ccc(C(=O)CSc2nnc(C)s2)cc1	-85*
Cn1c(CCNC(=O)c2cccs2)nnc1SCC(=O)Nc1nc(-c2ccccc2)cs1	-73*
O=C(Nc1ccc(C#Cc2ccccc2)cc1)C1CC1	-113*
Cn1c(NC(=O)c2ccc(F)cc2)nc2ccccc21	-103*
O=C(Oc1ccc2ccccc2c1Cl)N1CCCC1	-79*
SMILES	aSyn 5UTR act
Cc1cc(C(=O)N/N=C2\CC(=O)c3ccccc32)c(C)n1-c1ccccc1	-112*
Fc1cccc(/C=N/Nc2cc(N3CCOCC3)ncn2)c1	-108*
c1ccc2c(c1)CC/C2=N/Nc1nc2ccccc2[nH]1	-174*
COc1ccc(O)c(-c2cc(-c3ccccc3Cl)[nH]n2)c1	-115*
O=C(CN1C(=O)S/C(=C\C=C\c2ccccc2)C1=O)N1CCOCC1	-126*
Cc1ccc2nc3c(cc(C(N)=S)c(=N)n3CCCOC(C)C)c(=O)n2c1	-64*
[O-]/C(=C(\C(=S)Nc1cccc2ccccc12)[n+]1ccccc1)c1ccc(Cl)s1	-63*
COc1ccccc1-c1nc(-c2ccc(Br)o2)no1	-95*
c1csc(-c2nc3c4ccccc4c4ccccc4c3[nH]2)c1	-73*
O=C(O)c1cc(-c2c[nH]c3ccccc23)nc2cc3ccccc3cc12	-66*
CC(c1ccon1)N(C)Cc1cn[nH]c1-c1ccc(-c2ccccc2)cc1 (centres undefined)	-135*
C/C(=C\C(=O)Nc1cc(C)on1)c1ccccc1	-110*
Nc1cc(C(F)(F)F)ccc1C(=O)O	-62*
COC(=O)c1ccc2nc(NC(=O)C(C)(C)C)sc2c1	60
CC1(C)CC(=O)/C(=N/Nc2ccc(Cl)cc2)CO1	-230*
COc1ccc2oc(=N)c(C(=O)Nc3ccc(F)cc3)cc2c1	-97*
CN(C)c1ccc(NC(=O)c2sc(SCC(=O)Nc3nccs3)nc2N)cc1	-156*
Cc1ccnc(NC(=O)c2cccc3ccccc23)c1	-63*
Cc1c(C(=O)N/N=C/C(C)C)[nH]c2c([N+](=O)[O-])cccc12	68
O=C(N/N=C1\CCCc2ccccc21)c1cccc(Br)c1	-93*
COc1cc2c(cc1NC(=O)c1ccncc1)oc1ccccc12	-132*
Cc1csc(NC(=O)COc2ccc3c(C)cc(=O)oc3c2)n1	-62*
Fc1ccccc1N=C1NN=C(c2ccccc2)CS1	-199*
CN(C)c1ccc(-c2nc3ccccc3n2C)cc1	61
COc1ccccc1CNc1ccc2c(c1)CCC2	-82*
SMILES	aSyn 5UTR act
CCC(=O)Nc1nc(-c2ccc3c(c2)OCCO3)cs1	-136*
CCOC(=O)/C(C#N)=C/C=C1/C=CC=CN1C	-63*
CN1CCN(/N=C/c2ccc(-c3ccccc3)cc2)CC1	-133*
O=C1NC(=Nc2ccccc2)S/C1=C\c1cccs1	-92*
CCOC(=O)c1cnc2cc(-c3ccc(C(C)(C)C)cc3)nn2c1N	-232*
Cc1cc(C(=O)Nc2ccc3c(c2)OCCO3)c(C)o1	-113*
CCn1cnc2sc(C(=O)Nc3ccc4c(c3)OCO4)c(C)c2c1=O	-145*
COc1ccc(-c2nnc(NC(=O)c3ccc(S(=O)(=O)N4CCc5ccccc5C4)cc3)o2)cc1	73
Cc1ccccc1-n1nc(C)c2c(C(=O)NN)cc(-c3ccncc3)nc21	56
CCC(C)c1ccc(NC(=O)Nc2cccnc2)cc1 (centres undefined)	-155*
CC(=O)c1c(C)[nH]c(C(=O)Nc2nc(C)cs2)c1C	86
O=C(Nc1ccc(CN2CCOCC2)cc1)c1cccs1	-145*
COc1ccc(Cn2c(C3CC3)nc3ccc(NC(=O)C4CC4)cc3c2=O)cc1	-280*
Cc1ccc(/C=C/c2nnc(-c3ccccc3)o2)cc1	-109*
O=C(NCc1ccc(F)cc1)Nc1cccc(Cl)c1	-149*
COCCCNc1nc(N)c([N+](=O)[O-])c(NC2CCCCC2)n1	90
COc1ccc(/C=C/C(=O)c2ccc(O)cc2)cc1	-196*
C/C(=N\NC(=O)c1ccccc1)c1ccc(NC(=O)c2cccs2)cc1	-108*
O=S(=O)(/C(=C/c1ccc(C(F)(F)F)cc1)c1nc2ccccc2[nH]1)c1ccccc1	-62*
C=CCNC(=O)c1ccc(-c2cccc([N+](=O)[O-])c2)o1	-115*
O=C(N/N=C/c1ccccc1)c1[nH]ncc1Br	-118*
Fc1ccc(CSc2nnc(-c3cccs3)o2)cc1	-88*
O=C(N/N=C/c1ccc([N+](=O)[O-])s1)c1ccncc1	-64*
O=C(c1cc2ccccn2n1)N1CCN(Cc2ccccc2)CC1	-113*
Fc1ccc(CSc2nnc3ccccn23)c(Cl)c1	-92*
SMILES	aSyn 5UTR act
CC(C)C(=O)Nc1ccc(C(=O)Nc2nnc(C(C)C)s2)cc1	-107*
O=C(CSc1nnc(SCc2ccccc2Cl)s1)N/N=C/c1c[nH]c2ccccc12	-94*
Cc1nn(-c2ccccc2)c(C)c1/C=N/NC(=O)c1cccs1	-68*
CC(=O)Nc1cccc(NC(=O)c2ccc3[nH]c(C)c(C)c3c2)c1	-107*
O=C1OCCC1Sc1nnc(-c2ccc3c(c2)OCO3)o1 (centres undefined)	55
CCOc1ccc2nc(SCC(=O)N(C)C)[nH]c2c1	-92*
O=C(NC(=O)c1ccccc1)Nc1ccc(-c2cnco2)cc1	-143*
C=CCN(C(=O)CN1CCCCC1)c1nc(-c2ccccc2)cs1	-110*
CC(=O)N1CCN(c2ccc(NC(=O)c3ccco3)cc2)CC1	-83*
CNc1oc(-c2ccc(OCc3ccccc3)cc2)nc1C#N	-96*
CC(C)(C)C(=O)N/C(N)=N/c1nc2ccccc2o1	-63*
CCCCOC(=O)c1ccc(Nc2ncnc3nc[nH]c23)cc1	-118*
CC1=C(C(=O)Nc2ccccn2)C(c2ccc(Br)cc2)NC(=S)N1 (centres undefined)	-106*
CC(/C=N/Nc1nc(C)cc(=O)[nH]1)=C\c1ccccc1	-67*
Cc1csc2nc(CSc3nc4ccccc4o3)c(Br)n12	-129*
Cc1nonc1NC(=O)c1oc2ccc(F)cc2c1C	-73*
